Test results: PubChem BioAssay AID1159580 (chemical genetic matrix, 2015)
Out of some 5,500 compounds screened, about 2,000 (36%) were called active. About 18% were inconclusive and are not listed. No stated cut-off is given here; in the data, active means normalized growth mostly below about 0.91 (no sharp cut-off); inconclusive means no clear call, values can overlap the other calls; inactive means mostly above about 0.92. Some of the results follow.

Experiment: chemical genetic growth profiling, strain panel (AID 1159580);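 further: tested at 20 µM; growth read once vehicle control cultures reached saturation at 30 °C; 1 = growth at the plate median or of vehicle wells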
Details: S. cerevisiae deletion strains, growth OD
[1] = locus YHR030C, strain SLT2, stronger effect = lower value
[2] = locus YHR079C, strain IRE1, stronger effect = lower value
[3] = locus YJL095W, strain BCK1, stronger effect = lower value
[4] = locus YJR066W, strain TOR1, stronger effect = lower value
[5] = locus YLR113W, strain HOG1, stronger effect = lower value
[6] = locus YNL183C, strain NPR1, stronger effect = lower value
[7] = locus YOR231W, strain MKK1, stronger effect = lower value
[8] = locus YPL256C, strain CLN2, stronger effect = lower value
[9] = locus YAL013W, strain DEP1, stronger effect = lower value
[10] = locus YAL040C, strain CLN3, stronger effect = lower value
[11] = locus YCL061C, strain MRC1 (second series), stronger effect = lower value
[12] = locus YDR150W, strain NUM1, stronger effect = lower value
[13] = locus YER002W, strain NOP16, stronger effect = lower value
[14] = locus YJR075W, strain HOC1, stronger effect = lower value
[15] = locus YNL153C, strain GIM3, stronger effect = lower value
[16] = locus YNL175C, strain NOP13, stronger effect = lower value
[17] = locus YNL197C, strain WHI3, stronger effect = lower value
[18] = locus YNL224C, strain SQS1, stronger effect = lower value
[19] = locus YOR083W, strain WHI5 (second series), stronger effect = lower value
[20] = locus YPL055C, strain LGE1, stronger effect = lower value

Measured: normalized growth

CN(C)CCCSC(=N)N
inactive: [1] 0.951 | [2] 0.968 | [3] 0.963 | [4] 0.903 | [5] 0.982 | [6] 0.92 | [7] 0.966 | [8] 0.978

N=C(N)SCCc1ccc(CCSC(=N)N)cc1
inactive: [9] 1.01 | [10] 1 | [11] 0.996 | [12] 1 | locus YDR363W, strain ESC2, stronger effect = lower value 1.04 | [13] 0.996 | [14] 0.987 | [15] 0.964 | [16] 1 | [17] 1.03 | [18] 1.02 | locus YNL322C, strain KRE1, stronger effect = lower value 1 | [19] 0.995 | [20] 1.02

N=C(N)SCCN
active: locus YLR357W, strain rsc2, stronger effect = lower value 0.833
inactive: [9] 1.06 | locus YAL021C, strain ccr4, stronger effect = lower value 0.98 | locus YAL026C, strain drs2, stronger effect = lower value 1 | locus YAL030W, strain snc1, stronger effect = lower value 1.01 | [10] 1.05 | locus YBL061C, strain skt5, stronger effect = lower value 1.01 | locus YBR009C, strain hhf1, stronger effect = lower value 1 | locus YBR023C, strain chs3, stronger effect = lower value 1 | locus YBR171W, strain sec66, stronger effect = lower value 1.01 | locus YBR231C, strain swc5, stronger effect = lower value 0.992 | locus YBR279W, strain paf1, stronger effect = lower value 0.998 | locus YCL011C, strain gbp2, stronger effect = lower value 1.01 | locus YCL016C, strain dcc1, stronger effect = lower value 0.999 | [11] 0.995 | locus YCL061C, strain MRC1, stronger effect = lower value 1.01 | locus YCL069W, strain vba3, stronger effect = lower value 1.01 | locus YCR088W, strain abp1, stronger effect = lower value 1 | locus YDL005C, strain med2, stronger effect = lower value 0.997 | locus YDL040C, strain nat1, stronger effect = lower value 0.998 | locus YDR001C, strain nth1, stronger effect = lower value 1.01 | locus YDR069C, strain doa4, stronger effect = lower value 0.999 | locus YDR137W, strain rgp1, stronger effect = lower value 1 | [12] 1.02 | locus YDR159W, strain sac3, stronger effect = lower value 0.995 | locus YDR195W, strain ref2 0.941 | locus YDR297W, strain sur2, stronger effect = lower value 1.01 | locus YDR334W, strain swr1, stronger effect = lower value 1 | locus YDR335W, strain msn5, stronger effect = lower value 1 | locus YDR392W, strain spt3, stronger effect = lower value 0.856 | locus YEL003W, strain gim4, stronger effect = lower value 1.01 | locus YEL037C, strain rad23, stronger effect = lower value 0.996 | locus YEL061C, strain CIN8 (second series), stronger effect = lower value 1 | [13] 0.986 | locus YER015W, strain faa2, stronger effect = lower value 1.01 | locus YER016W, strain bim1, stronger effect = lower value 1 | locus YER111C, strain swi4, stronger effect = lower value 1 | locus YER155C, strain BEM2 (second series), stronger effect = lower value 0.985 | locus YFR010W, strain ubp6, stronger effect = lower value 1.01 | locus YGL167C, strain pmr1, stronger effect = lower value 1.01 | locus YGL173C, strain kem1, stronger effect = lower value 1 | locus YGL227W, strain vid30, stronger effect = lower value 1 | locus YGL240W, strain doc1, stronger effect = lower value 0.985 | locus YGL253W, strain hxk2, stronger effect = lower value 1.01 | locus YGR078C, strain PAC10, stronger effect = lower value 0.994 | locus YHR013C, strain ard1, stronger effect = lower value 0.969 | locus YHR027C, strain rpn1, stronger effect = lower value 1.01 | [1] 1.07 | [2] 1.07 | locus YHR142W, strain chs7, stronger effect = lower value 1.01 | locus YJL092W, strain hpr5, stronger effect = lower value 0.998 | locus YJL095W, strain BCK1 (second series), stronger effect = lower value 0.998 | [3] 1.04 | locus YJL115W, strain asf1, stronger effect = lower value 0.99 | locus YJL129C, strain trk1, stronger effect = lower value 1.03 | locus YJL154C, strain vps35, stronger effect = lower value 0.997 | locus YJL164C, strain tpk1, stronger effect = lower value 1.01 | locus YJL166W, strain qcr8, stronger effect = lower value 1.01 | locus YJL187C, strain SWE1, stronger effect = lower value 1 | [4] 0.976 | [14] 1.01 | locus YKL160W, strain elf1, stronger effect = lower value 0.996 | locus YKR026C, strain gcn3, stronger effect = lower value 1 | locus YKR091W, strain srl3, stronger effect = lower value 1 | locus YLL001W, strain dnm1, stronger effect = lower value 0.999 | locus YLL026W, stronger effect = lower value 0.999 | locus YLL041C, strain sdh2, stronger effect = lower value 1 | locus YLR027C, strain aat2, stronger effect = lower value 1.01 | [5] 1.03 | locus YLR221C, strain rsa3, stronger effect = lower value 1 | locus YLR258W, strain gsy2, stronger effect = lower value 1 | locus YLR262C, strain YPT6 (second series), stronger effect = lower value 0.991 | locus YLR320W, strain mms22, stronger effect = lower value 0.997 | locus YLR342W, strain FKS1, stronger effect = lower value 1.01 | locus YLR370C, strain arc18, stronger effect = lower value 1.01 | locus YLR384C, strain iki3, stronger effect = lower value 1 | locus YML120C, strain ndi1, stronger effect = lower value 0.999 | locus YMR058W, strain fet3, stronger effect = lower value 1 | locus YMR125W, strain sto1, stronger effect = lower value 0.993 | locus YMR129W, stronger effect = lower value 1.02 | locus YMR205C, strain PFK2, stronger effect = lower value 1.01 | locus YMR231W, strain pep5, stronger effect = lower value 0.998 | locus YMR263W, strain SAP30, stronger effect = lower value 1.01 | locus YMR307W, strain GAS1, stronger effect = lower value 1.02 | locus YNL071W, strain lat1, stronger effect = lower value 1 | locus YNL128W, strain TEP1, stronger effect = lower value 0.987 | [15] 1 | [16] 0.991 | [6] 0.989 | [17] 0.992 | locus YNL209W, strain ssb2, stronger effect = lower value 1.01 | [18] 1.01 | locus YNL248C, strain rpa49, stronger effect = lower value 1.01 | locus YNL322C, strain KRE1 (second series), stronger effect = lower value 0.998 | locus YNR049C, strain mso1, stronger effect = lower value 1 | locus YOR001W, strain rrp6, stronger effect = lower value 0.995 | locus YOR070C, strain gyp1, stronger effect = lower value 0.989 | locus YOR080W, strain dia2, stronger effect = lower value 0.996 | [19] 0.997 | locus YOR083W, strain WHI5, stronger effect = lower value 0.995 | locus YOR106W, strain vam3, stronger effect = lower value 1.04 | [7] 1.05 | locus YOR265W, strain rbl2, stronger effect = lower value 1.01 | locus YOR270C, strain vph1, stronger effect = lower value 1.06 | locus YOR290C, strain snf2, stronger effect = lower value 0.956 | locus YPL051W, strain arl3, stronger effect = lower value 0.994 | [20] 1.01 | locus YPL078C, strain atp4, stronger effect = lower value 1.01 | locus YPL106C, strain sse1, stronger effect = lower value 1 | locus YPL240C, strain hsp82, stronger effect = lower value 1.02 | [8] 1.12
